This is an account of results in PubChem BioAssay (Tox21).

Each structure is given as a SMILES string. Inconclusive results are not listed. Entries that show only a call come without a potency. Calls of active or inactive are those of the source. Calls come from the whole dose curve; as a rule, active = well fitted activation curve with a large enough effect in the repeat runs; inconclusive = weak or mixed curves; inactive = no such curve, though single readings can be large or run the other way.
Potency is the fitted concentration of half-maximal effect.

The nature of this assay: qHTS assay to identify small molecule agonists of the estrogen related receptor signaling pathway with the pleiotropic PPARgamma coactivator (PGC) (AID 1224823). The settings on record: ERR/PGC reporter cell line, luciferase agonist mode; series mostly up to 46.1 µM. In a few lines:
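PGC/ERR reporter cells were seeded, rested 6 h at 37 C/5% CO2, then exposed to compounds in DMSO by pin transfer for 18 h at 37 C. Luciferase activity was read as luminescence after One-Glo reagent and 30 min at room temperature.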
For orientation: In qHTS, concentration-response curves come from the screen itself.
As to `COc1cc(OC)cc(-c2cc3cnc(N)nc3nc2NC(=O)NC(C)(C)C)c1`, the Potency result is “inactive”.
Regarding `CCN(CC)CC#CCOC(=O)C(O)(c1ccccc1)C1CCCCC1` (configuration not stated), the Potency result was “inactive”.
The same measure for `CC(C)C[C@H](NC(=O)[C@@H](O)[C@H](N)Cc1ccccc1)C(=O)O`: “inactive”.
In the case of `NC(=NCc1ccccc1)NC(=O)c1nc(Cl)c(N)nc1N`, the Potency result was “inactive”.
The same measure for `O=C1Nc2ccc(I)cc2/C1=C/c1cc(Br)c(O)c(Br)c1`: “inactive”.
As for `Nc1c(S(=O)(=O)O)cc(Nc2ccc(Nc3nc(Cl)nc(Nc4ccc(S(=O)(=O)O)cc4)n3)c(S(=O)(=O)O)c2)c2c1C(=O)c1ccccc1C2=O`, the Potency entry is “inactive”.
Regarding `CC(=O)/C=C1\C(=O)N(C)c2ccccc21`, the Potency entry was “inactive”.
`C[C@H](Cc1ccc(O)c(O)c1)[C@@H](C)Cc1ccc(O)c(O)c1`: the Potency entry was “inactive”.
The result for `CCCCCCCCCCC(C)(C)C(=O)Nc1c(OC)cc(OC)cc1OC` reads “inactive”; that for `C=CCc1cccc(/C=N/NC(=O)CN2CCN(Cc3ccccc3)CC2)c1O`, “inactive”.
Regarding `Cc1cccc(C2CN(C)CCc3c2cc(O)c(O)c3Cl)c1` (configuration not stated), the Potency result was “inactive”.
Consider `CN(C)S(=O)(=O)c1ccc2c(c1)/C(=C/c1cc3c([nH]1)CCCC3)C(=O)N2`, for which the Potency is 23.7 µM (active).
As to `Oc1ccc(/C=C/c2ccc(/C=C/c3ccc(O)cc3)c(Br)c2)cc1`, the Potency result is “inactive”.
As for `COC(=O)C1=C(C)NC(C)=C([N+](=O)[O-])C1c1ccccc1C(F)(F)F` (configuration not stated), the Potency entry was “inactive”.
As for `Clc1ccc2c(c1)N=C(N1CCNCC1)c1ccccc1N2`, the Potency result is “inactive”.
Consider `C=CCN1CCc2c(cc(O)c(O)c2Br)[C@@H](c2ccccc2)C1`, for which the Potency result was “inactive”.
The same measure for `COc1ccc(/C=C/c2nc(NCCCN(C)C)c3ccccc3n2)cc1`: “inactive”.
